In the library only some 19% were active in any assay of this set; here they are far more common.
ELG1 repair inh – inhibitors of ELG1-dependent DNA repair in HEK293T cells. HEK293T ELG1-luciferase reporter, luminescence, 16 h; DNA damage induced by 5-fluorouridine. Potency, µM (top dose mostly 46.1 µM), for inactives: top-dose activity change, negative = inhibition, most hits filed as inhibitors. 330,000 tested, 2.3% active. AID 504467; further: potency means the concentration at half of the fitted maximal effect; nearly all actives have a fitted effect of over 55% in size
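5-Fluorouridine DNA damage + compound/DMSO, 2,000 cells/well, 16 h, 37 °C/5% CO2. ONE-Glo, 30 min RT, luminescence. Readout = decrease in reporter signal.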
HT1080NT lethal – kills 2HG-producing HT-1080-NT fibrosarcoma cells | HT-1080-NT fibrosarcoma viability, CellTiter-Glo ATP luminescence, 48 h | Potency, µM (series often up to 46.1 µM), for inactives: top-dose activity, negative = less viability, hits mostly cytotoxic | 360,000 tested, 1.6% active | AID 686970;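 further: NT is the 2HG producing partner of a matched IDH1 knockdown line; potency means the concentration at half of the fitted maximal effect; 0% = DMSO-treated cells and -100% = media-only wells without cells; nearly all actives have a fitted effect of over 55% in size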
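Viability of the 2HG-overproducing fibrosarcoma line after 48 hours of compound exposure at 37 degrees C was determined by luminescence with CellTiter-Glo, and concentration-effect curves were then fitted and categorized.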
IL1B secr inh – inhibitors of inflammasome signaling (IL-1 beta secretion) | THP-1 LPS/ATP IL-1B secretion, AlphaLISA, 16 h; active compounds read low | activity change, % at 57.5 µM | 360,000 tested, 4.7% active | AID 743279; in the data active means activity change below about -50%; inconclusive means mostly about -30% to -49%
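THP-1 cells pretreated 1 hr with compounds (up to 57.5 uM final), then stimulated with LPS (250 ng/mL final) plus ATP (1.25 mM final); secreted IL-1B measured by AlphaLISA after 16 hr, decreased signal indicating inhibition.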
HT1080 IDH1KD tx – toxicity to HT-1080 IDH1 knockdown cells (counter line); Potency, µM (series often up to 46.1 µM), without a hit: at the top dose activity, negative = toxicity, actives largely listed as cytotoxic; 360,000 tested, 2% active; HT-1080 IDH1 knockdown viability, ATP luminescence, 48 h; AID 686971;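 further: potency means the concentration at half of the fitted maximal effect; 0% = DMSO wells and -100% = cell-free medium wells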
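HT-1080-IDH1KD cells (IDH1 knocked down), 750/well in RPMI with 5% FBS, treated with compound 48 h at 37 degrees C. Viability by CellTiter-Glo luminescence, normalised to DMSO and no-cell wells; concentration-response curves classed.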
DT40 TDP1 CPT – growth inhibition of DT40 Tdp1-/-;hTDP1 cells with camptothecin (screen for TDP1 inhibitors) | AID 686979 | chicken DT40 Tdp1-/-;hTDP1 cells + 20 nM CPT, ATP luminescence, 48 h | 420,000 tested, 12% active | Potency, µM (series often up to 46.2 µM), for the others: at the top dose activity change, negative = growth inhibition, actives largely listed as inhibitors; further: potency means the concentration at half of the fitted maximal effect; nearly all actives have a fitted effect of over 55% in size
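Cell growth measured by CellTiter-Glo luminescence after a minimum 48 h, 37 C compound exposure with 20 nM CPT in Tdp1-knockout DT40 cells stably expressing hTDP1, seeded 400/well; qHTS titration format.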
TDP1 cell noCPT – qHTS for Inhibitors of human tyrosyl-DNA phosphodiesterase 1 (TDP1): qHTS in cells in absence of CPT | DT40 Tdp1-/- hTDP1 cells, no CPT, ATP luminescence, 48 h | Potency, µM (series often up to 46.2 µM), for inactives: at the top dose activity change, negative = growth inhibition, most hits filed as inhibitors | 420,000 tested, 15% active | AID 686978, 2013; further: potency means the concentration at half of the fitted maximal effect; nearly all actives have a fitted effect of over 55% in size
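Cells were dispensed at 400 per well, compounds added by pin tool, plates incubated ≥48 hr at 37 °C, then CellTiter-Glo added for 30 min at room temperature before luminescence reading. Line: DT40 Tdp1-/- complemented with hTDP1; camptothecin omitted.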
* marks the source's active call; other numbers are inactive results; i = inactive; ? = inconclusive; nt = not tested or not shown; [ ] = another dose, or the depositor's remark. Unless noted, the call rests on the fitted dose curve; in most records, active means well fitted curve in the direction sought with a large enough effect; inconclusive means small, poorly fitted or top-dose-only effect, or another doubt; inactive means no such curve, though single readings can be large; an effect the other way counts as inactive or inconclusive. Unless noted, on the % scale 0 is the no-effect control and ±100 the full control effect.

SMILES | ELG1 repair inh | HT1080NT lethal | IL1B secr inh | HT1080 IDH1KD tx | DT40 TDP1 CPT | TDP1 cell noCPT
CCOc1ccccc1N1CCN(C(=O)CSc2ccc3c(c2)OCCO3)CC1 | -15.6% | -1.3% | -11.5 | 11.7% | -16.3% | ?
CCOC(=O)CC1(NC(=O)c2cc(COc3cccc(OC)c3)on2)CCCCC1 | ? | 1.9% | -21.8 | -18.5% | 23.1µM* | 10.3µM*
COC(=O)c1[nH]c2ccc(Cl)cc2c1NC(=O)CN1CCc2cc(OC)c(OC)cc2C1 | 9.2µM* | -25.4% | -10.9 | -23.0% | ? | 20.6µM*
C[C@H]1CCCCO[C@H](CN(C)Cc2ccccc2)[C@@H](C)CN([C@@H](C)CO)C(=O)c2cc(NC(=O)CCC(F)(F)F)ccc2O1 | nt | -3.7% | 0.0 | -0.4% | ? | ?
C=CCOC(=O)Nc1nc(CCNC(=O)OCc2ccccc2)c(C(=O)O)s1 | nt | 6.6% | -5.0 | 19.3% | 11.7% | 1.4%
O=C(CSc1nnc(SCc2ccc(Cl)cc2)s1)N/N=C/c1c[nH]c2ccccc12 | -0.5% | ? | 1.3 | 18.4µM* | ? | ?
COc1cc(-c2cnc3ccccc3c2)cc2c1OCCN(C(=O)Cn1nccc1C)C2 | nt | nt | nt | nt | -10.6%[9.04 µM] | -2.0%
O=C(N/N=C/c1ccc2c(c1)OCO2)c1cc(-c2ccccc2)nc2ccccc12 | ? | -24.6% | 0.8 | -24.8% | 20.6µM* | 10.3µM*
CCCCN1C=CC(=C2C(=O)c3ccccc3C2=O)C=C1 | ? | 16.4µM* | -23.0 | 23.1µM* | ? | ?
NNC(=O)CCn1nnc2ccccc21 | 9.9% | -4.5% | 32.2 | -0.3% | 9.9% | -1.4%
Brc1ccccc1-c1nc2c3ccccc3ncn2n1 | ? | -8.2% | 0.0 | -10.8% | ? | ?
COc1ccc(NC(=O)N(C)C[C@H]2Oc3ccc(NS(=O)(=O)c4cccs4)cc3C(=O)N([C@@H](C)CO)C[C@@H]2C)cc1 | 15.9% | -3.1% | -10.5 | -4.9% | ? | -18.5%
Cc1ccc2nc(SCC(=O)Nc3ccc4c(c3)CCC4)[nH]c2c1 | -3.0% | -27.6% | 0.0 | -20.8% | 18.4µM* | ?
COC(=O)c1ccccc1NC(=O)CNc1cc(OC)c(OC)cc1C | ? | -4.7% | 21.8 | 1.3% | ? | 18.4µM*
CCN=C1SC(CC(=O)NC(C)c2ccccc2)C(=O)N1CC (stereo not given) | -0.2% | 7.6% | 0.3 | 2.4% | -3.7% | -0.3%
CC(Oc1ccc(Br)cc1)C(=O)Nc1ccc(S(=O)(=O)N(C)C2CCN(C)CC2)cc1 (stereo not given) | ? | -18.7% | -97.7* | -0.6% | 11.6µM* | 6.51µM*
COCCn1c(C)cc(C(=O)COc2ccc(C)nc2[N+](=O)[O-])c1C | 26.5% | -1.3% | 11.6 | -0.3% | ? | ?
COc1ccc2c(=O)cc(-c3ccccc3F)oc2c1 | ? | -15.8% | -60.7* | -10.4% | ? | 20.6µM*
CCOC1=C2[C@@H](CN(S(=O)(=O)c3ccc(C)cc3)[C@H]2c2ccccc2F)[C@H]2C(=O)N(c3ccccc3)C(=O)[C@H]2C1 | nt | 25.5% | 5.5 | -0.5% | ? | -19.5%
Cc1cc(Br)ccc1NC(=O)CN(C)C(=O)c1ccc2ccccc2n1 | ? | -7.8% | 0.0 | -3.7% | -7.9% | -4.1%
CC(C)NC(=O)C1C(c2ccc(C(F)(F)F)cc2)=Nc2ccccc2N1C(=O)c1cccc2ccccc12 (stereo not given) | nt | 11.9% | 28.7 | 1.5% | ? | ?
COC(=O)C1=C(C(=O)OC)[C@@H]2N(Cc3ccccc3)c3ccccc3[C@@]23C[C@@H](C(=O)OC)N(C(=O)c2cc(C)oc2C)C3=N1 | nt | -13.0% | -14.5 | -6.0% | 23.1µM* | 18.4µM*
Cc1cccc(NC(=S)Nc2ccccn2)c1 | ? | -10.0% | 11.5 | 1.3% | ? | 8.2µM*
CCc1ccc(NC(=O)CC2C(=O)N(c3ccc(F)cc3)C(=O)N2Cc2ccc(F)cc2)cc1 (stereo not given) | nt | nt | nt | nt | 13µM* | ?
CC1CCCN(C(=O)c2nn(C)c3c2CS(=O)(=O)c2ccccc2-3)C1 (stereo not given) | -4.8% | 0.8% | 1.6 | 10.1% | -7.7% | 24.0%
SMILES | ELG1 repair inh | HT1080NT lethal | IL1B secr inh | HT1080 IDH1KD tx | DT40 TDP1 CPT | TDP1 cell noCPT
Cc1nn2c(=O)cc(COC(=O)c3ccc(NC(=O)c4ccc(C(C)(C)C)cc4)cc3)nc2s1 | nt | nt | nt | nt | ? | 16.4µM*
COc1ccc(NC(=O)CSC2=Nc3ccccc3C3=NC(Cc4ccccc4)C(=O)N23)cc1 (stereo not given) | nt | nt | nt | nt | ? | 20.6µM*
CCCCOc1ccc(C(=O)N2CCN(c3ncccn3)CC2)cc1 | ? | 2.8% | ? | -1.2% | -15.6% | -20.7%
CN1CCN(c2nc3c(c(=O)[nH]c(=O)n3C)n2CCSc2nnnn2-c2ccccc2)CC1 | -9.3% | 0.9% | 1.4 | 1.3% | -16.3% | -20.7%
CC1(C(=O)NCc2cccc(C(F)(F)F)c2)CCN1C1Cc2ccccc2C1 (stereo not given) | nt | ? | 12.5 | ? | ? | 20.6µM*
Cc1ccc(C(=O)N(CN2CCCC2=O)c2ccccc2)cc1C | -2.0% | -9.7% | 20.7 | -0.5% | ? | ?
CCNS(=O)(=O)c1cc(-c2nnc(OC)c3ccccc23)ccc1C | -25.6% | 7.7% | -26.2 | 10.3% | ? | -15.8%
CCOC(=O)c1cc(C)sc1NC(=O)CSc1nnnn1C | 5.8% | -13.9% | 11.6 | -8.2% | -2.5% | -5.4%
CCOC(=O)[C@]12CCC=C1N(Cc1ccco1)C(=O)[C@H](CC(=O)NCC13CC4CC(CC(C4)C1)C3)C2 | nt | ? | -12.0 | ? | ? | ?
CN(C(=O)CSc1nc2ccc(NC(=O)c3ccccc3F)cc2s1)c1ccccc1 | nt | nt | nt | nt | 14.6µM* | 9.2µM*
NS(=O)(=O)c1cccc(NC(=O)CSc2nc3ccccc3c(=O)n2CCCN2CCOCC2)c1 | -7.2% | 1.8% | -26.9 | 6.3% | 3.8% | -6.4%
COc1ccc(CN2C(=O)N(c3ccccc3)C(=O)C2CC(=O)Nc2ccccc2)cc1OC (stereo not given) | -3.5% | 1.4% | -15.5 | 25.3% | 0.5% | -18.8%
COc1cccc(CN2CCC2(C)C(=O)Nc2cccc3cccnc23)c1F (stereo not given) | nt | 23.1µM* | 21.4 | 13µM* | ? | 18.4µM*
CC(C)c1ccc(C(=O)N2CCCCC2c2cc(C(=O)Nc3ccncc3)no2)cc1 (stereo not given) | nt | -8.8% | 47.7 | -26.5% | 16.4µM* | 16.4µM*
CCCCn1c2ccc(F)cc2c2nnc(SCCN(CC)CC)nc21 | nt | nt | nt | nt | 20.6µM* | 25.9µM*

Screens deposited in PubChem by National Center for Advancing Translational Sciences (NCATS).
